According to the supplement of paper PMC6555819:

Experiments:
Assay in all cases: PBM binding z-score (relative to random genomic background probes); higher = stronger binding; sequences stand for … in GC…GCGATTGACAGCGTAGAATGAAGG
[1] = system: PPARg:RXRa DBDmut IVT, anti-RXR (DBD mutation: RXRa K156A/R161A, NR concentration 270 nM, RXRa partner concentration 90 nM)
Method in brief: (§1)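 Binding z-scores take random background probes as their reference. They come from custom Agilent 4×180K protein-binding microarrays incubated 1 h with ligand-free nuclear receptor dimers, with antibodies against each partner (one per run) detecting binding. Scanned fluorescence was regression-normalized.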

[2] = system: PPARg:RXRa IVT, anti-PPARg (NR concentration 270 nM, RXRa partner concentration 90 nM)
Method in brief: as §1

[3] = system: PPARg DBDmut:RXRa IVT, anti-PPARg (DBD mutation: PPARg1 K132A/R137A, NR concentration 270 nM, RXRa partner concentration 90 nM)
Method in brief: as §1

[4] = system: PPARg DBDmut IVT, anti-PPARg (DBD mutation: PPARg1 K132A/R137A, NR concentration 270 nM)
Method in brief: as §1

[5] = system: PPARg homodimer (NR concentration 180 nM)
Method in brief: as §1

[6] = system: PXR:RXRa (NR concentration 270 nM, RXRa partner concentration 90 nM)
Method in brief: as §1

[7] = system: PXR homodimer (NR concentration 270 nM)
Method in brief: as §1

[8] = system: RARa:RXR (NR concentration 270 nM, RXRa partner concentration 90 nM)
Method in brief: as §1

[9] = system: RARa homodimer (NR concentration 270 nM)
Method in brief: as §1

[10] = system: RARb:RXRa (NR concentration 270 nM, RXRa partner concentration 90 nM)
Method in brief: as §1

[11] = system: RARb homodimer (NR concentration 270 nM)
Method in brief: as §1

[12] = system: RARg:RXRa (NR concentration 270 nM, RXRa partner concentration 90 nM)
Method in brief: as §1

[13] = system: RARg homodimer (NR concentration 270 nM)
Method in brief: as §1

[14] = system: RXRa DBDmut IVT, anti-RXR (DBD mutation: RXRa K156A/R161A, NR concentration 90 nM)
Method in brief: as §1

[15] = system: RXRa homodimer (NR concentration 180 nM)
Method in brief: as §1

[16] = system: THRa:RXRa (NR concentration 90 nM, RXRa partner concentration 90 nM)
Method in brief: as §1

[17] = system: THRa homodimer (NR concentration 90 nM)
Method in brief: as §1

[18] = system: VDR homodimer (NR concentration 270 nM)
Method in brief: as §1

Sequence	PBM binding z-score [1]	PBM binding z-score [2]	PBM binding z-score [3]	PBM binding z-score [4]	PBM binding z-score [5]	PBM binding z-score [6]	PBM binding z-score [7]	PBM binding z-score [8]	PBM binding z-score [9]	PBM binding z-score [10]	PBM binding z-score [11]	PBM binding z-score [12]	PBM binding z-score [13]	PBM binding z-score [14]	PBM binding z-score [15]	PBM binding z-score [16]	PBM binding z-score [17]	PBM binding z-score [18]
TATACAGTGTCAAAGGCCAGAGTACGAATGTCGA	0.051	2.04	0.51	1.14	0.46	0.552	0.236	1.33	0.548	1.88	1.59	1.53	1.65	-0.125	1.49	0.336	-0.189	0.636
TCTAGTTGATCAAAGGTCACACACTCGAAATGCG	2.34	4.45	1.08	1.36	4.93	5.73	2.14	6.33	3.64	4.85	4.89	6.54	5.95	2.21	7.03	4.22	2.08	2.79
CGAACGAGGGCATGACTTGATAGCAAATGCCGAT	2.69	1.81	-0.27	-0.449	-0.43	0.219	-0.361	0.614	-0.682	2.01	0.668	1.26	1.54	2.16	0.981	1.2	-0.168	0.849
CGAATTAGGTCATTGACAGGACAGTGAATAGTAA	8.21	7.99	4.24	2.12	2.32	1.77	0.55	2.57	0.994	3.73	2.68	4.6	4.22	2.69	2.53	3.33	1.54	1.22
ATCGAAAGGTAGAAGGTGAGTATACCCACCCGAA	-0.39	0.667	1.35	-0.025	0.231	0.0568	0.241	0.388	0.608	0.615	0.237	0.633	0.664	-0.929	0.752	0.231	-0.265	-0.279
CCTCGGAGGACAGAAGGTCAGACCTGTCCGCTTT	0.156	0.0592	-1.1	-2.09	1.39	1.69	-0.272	2.2	-0.193	3.22	3.7	3.17	3.3	0.392	2.08	2.39	-0.0906	0.229
GGAACGAGGGCAAAGCTGATAGCATCTGTCGACG	4.19	2.81	0.774	-0.247	0.0511	0.048	-0.0388	0.0386	-0.822	1.99	0.567	1.03	1.5	2.13	0.836	0.546	-0.597	0.452
CAAACTAGGTCAAAGCTCAAAGTCGAGCCAACCA	8.73	8.57	5.63	0.922	1.88	1.33	0.241	2.86	0.284	3.84	2.4	4.14	4.25	1.91	3.7	2.39	0.666	0.583
CGTCCAAGGACAAAGGTCAGTGAAGAGATGACGG	0.675	2.78	-0.53	-0.214	2.27	3.18	0.71	3.79	1.02	4.56	4.61	5.3	4.95	1.31	4.03	4	1.15	0.88
CCTCGGAGGACAGAAAGTCAGAGCTGTCCGCTTT	-0.616	-1.05	-1.75	-1.4	-0.952	-0.859	-0.619	-0.54	-0.769	0.221	-0.167	-0.265	0.0547	-0.146	-0.788	-0.441	-0.747	-0.657
ATCTCTAGGTAGGACTCAGTTCAGTGAAGAACGC	0.406	0.852	0.763	1.31	0.939	0.751	1.95	0.353	1.12	0.407	0.778	0.159	0.0916	0.747	0.071	0.569	0.909	1.66
CGTCCAAGGTCAGCAGGGCAGTGAAAGCGACGTG	2.44	3.13	-0.138	-1.04	1.69	2.25	0.00417	3.12	0.417	5.17	4.12	5.28	5.9	2.63	3.74	3.61	1.9	1.02
TCTAGTTGGCCAAAGGTCACACACTCGAAATGCG	2.73	5.56	0.249	0.877	6.18	5.82	1.45	6.89	3.8	4.93	5.04	6.5	6.31	1.5	7.78	3.78	1.77	2.27
TAGCCTAGGTCAGATCGGGCCAGTATGCGCTATA	0.347	1.3	-0.699	-0.549	-0.654	0.891	-0.704	0.898	-0.754	3.16	2.29	2.85	3.88	-0.301	1.48	4.04	0.0471	-0.51
CCAGACAGTTGAAAGGTAACTCAGTCTGGTACGC	0.0148	0.0044	-0.176	-0.589	0.762	0.219	0.144	0.485	0.568	0.56	0.351	0.456	0.357	0.511	0.993	0.38	-0.129	-0.355
TCTAGCAGGCCAGACGGTCACTCAAGAGGTACGG	0.883	0.0624	-0.226	-0.934	-0.417	-0.727	-0.716	-0.457	-0.452	1.04	1.12	0.224	0.8	-0.226	0.291	-0.447	-0.799	-1.01
